In PubChem BioAssay AID602438 (Sanford-Burnham Center for Chemical Genomics, 2012):
“And” between values parts separate entries of the source, which are not always exact repeats. Equal values may be shown once. Among all 360,000 compounds or so, about 3,100 (0.86%) were called active.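 Rule for the calls: active = inhibition or corrected inhibition above about 18%, plus a signal ratio from 0.5 to 1.5 (limit read from the data, passing the limit was not always enough); inactive = the rest.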 What follows is part of a selection rich in actives, with near analogues and random picks from the rest.

biological target: Neuropilin-1 (Homo sapiens) (UniProt O14786); test: modulators of CendR peptide binding to NRP-1, primary screen, biochemical, fluorescence polarization, uHTS (AID 602438); conditions: FAM-RPARPAR peptide binding to NRP-1, fluorescence polarization; at 25 µM; hits give high values
Sequence (O14786 whole entry, looked up): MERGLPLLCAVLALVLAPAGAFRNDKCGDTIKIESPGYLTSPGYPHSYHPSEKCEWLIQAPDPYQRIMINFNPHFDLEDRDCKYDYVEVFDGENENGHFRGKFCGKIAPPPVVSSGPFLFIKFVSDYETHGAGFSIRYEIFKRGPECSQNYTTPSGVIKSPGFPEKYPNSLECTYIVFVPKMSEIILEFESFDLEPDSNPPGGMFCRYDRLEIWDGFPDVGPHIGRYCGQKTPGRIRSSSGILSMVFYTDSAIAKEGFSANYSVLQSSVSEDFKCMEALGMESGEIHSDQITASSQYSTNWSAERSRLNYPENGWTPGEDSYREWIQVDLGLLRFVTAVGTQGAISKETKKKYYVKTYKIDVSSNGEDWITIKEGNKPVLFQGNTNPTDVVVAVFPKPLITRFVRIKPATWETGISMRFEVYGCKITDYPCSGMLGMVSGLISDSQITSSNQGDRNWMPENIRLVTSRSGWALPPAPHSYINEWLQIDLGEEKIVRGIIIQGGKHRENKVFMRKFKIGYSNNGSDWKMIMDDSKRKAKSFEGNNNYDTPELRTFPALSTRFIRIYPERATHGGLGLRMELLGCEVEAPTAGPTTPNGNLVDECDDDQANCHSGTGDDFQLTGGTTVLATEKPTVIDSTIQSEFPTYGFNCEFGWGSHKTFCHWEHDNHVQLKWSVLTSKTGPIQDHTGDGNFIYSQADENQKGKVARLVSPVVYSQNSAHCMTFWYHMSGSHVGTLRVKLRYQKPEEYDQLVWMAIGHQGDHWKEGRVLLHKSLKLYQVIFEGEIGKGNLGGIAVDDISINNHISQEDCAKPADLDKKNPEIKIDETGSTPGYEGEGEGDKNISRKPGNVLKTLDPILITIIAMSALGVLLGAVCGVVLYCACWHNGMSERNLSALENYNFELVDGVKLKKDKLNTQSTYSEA

Structure (SMILES)	inhibition
CCOc1ccc(NC(=O)CC(Cc2ccc(Cl)cc2)C(=O)O)cc1 (stereo unspecified)	1.1% (inactive)
Cc1nn2cc(-c3ccc(Cl)cc3)cnc2c1Br	4% (inactive)
CC(C)Sc1nc(N)nc2c1ncn2C1OC(CO)C(O)C1O (stereo unspecified)	-1.6% (inactive)
CCC(=O)c1ccc(OC(=O)/C=C/c2cc(OC)c(OC)c(OC)c2)cc1	2.2% (inactive)
CCc1cc(=O)oc2c(C)c(OCC(=O)NCCN3CCOCC3)ccc12	10.3% (inactive)
CCOC(=O)CSc1ccccn1	2.8% (inactive)
N#Cc1cccc(CSc2ncnc(N)n2)c1	12.4% (inactive)
Cn1c(=O)cc(OCCCC(=O)N2CCN(c3ccccn3)CC2)c2ccccc21	-0.5% (inactive)
Cc1nonc1NC(=O)c1oc2ccccc2c1C	7.8% (inactive)
O=C(/C=N/O)Nc1ccccc1	3.7% (inactive)
COc1ccc(-c2oc3ncnc(NCCCO)c3c2-c2ccc(OC)cc2)cc1	4.1% (inactive)
COC(=O)CCCC1=CC2=CC(=O)C(C)(OC(=O)c3cccs3)C(=O)C2=CN1c1cccc(C#N)c1 (stereo unspecified)	-18.7% (inactive)
O=C(COC(=O)c1ccc(S(=O)(=O)Nc2ccccc2)cc1)NCC1CCCO1 (stereo unspecified)	9.7% (inactive)
Cc1nc(-c2ccc(F)cc2)c(CC(=O)N(C)CC(=O)Nc2c(C)cccc2C)s1	-11.9% (inactive)
CCN(CCCCOC(=O)c1ccc(OC)c(OC)c1)C(C)Cc1ccc(OC)cc1 (stereo unspecified)	-0.7% (inactive)
CC1(C(=O)NS(=O)(=O)c2ccccc2Cl)CCN1C(=O)c1cccc(F)c1 (stereo unspecified)	6.5% (inactive)
CCOC(=O)c1cc2n(c1N)-c1ccccc1C2=O	29.5% (active)
COC(C[C@@H](O)[C@H](C)[C@H](O)COCc1ccccc1)OC	18.6% (active)
O=C(NCc1ccco1)c1ccc(NS(=O)(=O)c2cccc([N+](=O)[O-])c2)cc1	6.8% (inactive)
O=C(Cn1cc(C(F)(F)F)ccc1=O)Nc1ccc2c(c1)OCCO2	-9.1% (inactive)
CC1(C(=O)Nc2ccc3c(c2)OCCO3)CSCC(=O)N1CCOc1ccccc1 (stereo unspecified)	-11.3% (inactive)
Cc1ccc(C(C(=O)NCC2CCCO2)N(C(=O)c2snc(C(N)=O)c2N)c2ccc(C(C)C)cc2)o1 (stereo unspecified)	-5.9% (inactive)
COCCCNC(=O)c1ccc2c(c1)ncn2-c1ccccc1OC	-5.2% (inactive)

Structure (SMILES)	inhibition
C=C(C)C1CC=C(C)/C(=N/NC(=O)CCCNc2cccc(C)c2)C1 (stereo unspecified)	1.4% (inactive)
CCOC(=O)[C@]12CCC=C1N(Cc1ccccc1)C(=O)[C@H](CC(=O)N1CCCC1)C2	-23.1% (inactive)
COc1ccccc1C(=O)COC(=O)CNS(=O)(=O)c1ccc(NC(C)=O)cc1	5.5% (inactive)
CCn1c(C)nc2cc(C(=O)NNS(=O)(=O)c3ccc(C)cc3C)ccc21	-7% (inactive)
CCOc1ncccc1C(=O)Nc1ccc(S(=O)(=O)Nc2nc(C)cc(C)n2)cc1	-0.6% (inactive)
COc1ccc(CNC(=O)[C@@H]2CC=C[C@@H]3CCN(C4CC4)C(=O)[C@@H]32)cc1	25.5% (active)
COc1cccc2c(O)cc(=O)n(C)c12	19.9% (active)
C[n+]1ccc(C(=O)NCc2ccccc2)cc1	8.4% (inactive)
Nc1c(C(=O)c2cccs2)sc2nsc(SCCN3CCCCC3)c12	131% (inactive)
COCCNC(=O)c1ccc2c(c1)ncn2-c1ccc(C)c(Cl)c1	37.8% (active)
COC(=O)C1(C(=O)OC)C/C=C\CN(S(=O)(=O)c2ccccc2[N+](=O)[O-])CCC1	4.4% (inactive)
CC(C)C(C(=O)NCc1ccco1)N(CC1CCCO1)C(=O)CNS(=O)(=O)c1ccc(F)cc1 (stereo unspecified)	15.8% (inactive)
CC[C@]12c3[nH]c4ccc(Cl)cc4c3CCN1C(=O)[C@@H](CC(=O)NCCCOC)C[C@@H]2C(=O)N1CCN(C(=O)c2ccco2)CC1	0.7% (inactive)
CCOC(=O)c1[nH]c2ccc(C)cc2c1N=C(C)N(C)C	28.1% (active)
Cc1cc(S(=O)(=O)c2cc3ccc(O)c(C)c3oc2=O)ccc1F	6% (inactive)
CCOC(=O)C1(C)CCCN(C(=O)c2ccc(N(C)C)cc2)C1 (stereo unspecified)	-8.3% (inactive)
O=C(C1CCCO1)N(c1ccc(F)cc1)C1C=CS(=O)(=O)C1 (stereo unspecified)	-10.6% (inactive)
O=C1CCC(Cc2ccccc2)N1 (stereo unspecified)	-7% (inactive)
Cc1ccc(S(=O)(=O)C2C(=O)NC3(C)CC2c2ccccc2O3)cc1 (stereo unspecified)	-9.3% (inactive)
Cc1c(C(C)CCCO)oc(=O)c2c1Oc1c(C)c(C(C)C[C@@H](C)O)oc(=O)c1C2 (stereo partly specified)	13.8% (inactive)
CCOc1ccc(N(CC(=O)NCCOc2ccccc2OC)S(=O)(=O)c2ccccc2)cc1	-4.4% (inactive)
CN1CCCc2cc(C#N)c(=O)[nH]c21	4.8% (inactive)
COc1ccccc1NC(=S)N1CCC(NC(=O)C23CC4CC(CC(C4)C2)C3)CC1	-1.5% (inactive)

Structure (SMILES)	inhibition
COc1cc(NC(=O)COC(=O)c2ccc([N+](=O)[O-])s2)cc(OC)c1OC	-5.2% (inactive)
CC(=O)NCC(=O)N(C)C(C(=O)Nc1ccc2c(c1)OCCO2)c1ccccc1 (stereo unspecified)	-6% (inactive)
C[C@H]1CN([C@@H](C)CO)C(=O)Cc2cc(NC(=O)Cc3ccccc3)ccc2O[C@H]1CN(C)S(=O)(=O)c1cccs1	0.6% (inactive)
O=C(Nc1ccccc1C(=O)NCC1CCCO1)c1ccccc1F (stereo unspecified)	20.7% (inactive)
CC(=O)OCc1cc(=O)n(C)c(=O)n1C	14.5% (inactive)
O=C(CCl)NNc1cccc(Cl)n1	5.6% (inactive)
O=C(COC(=O)c1ccccn1)NNC(=O)c1ccc([N+](=O)[O-])cc1	2.2% (inactive)
COc1cc(/C=N\NC(=O)CNC(=O)c2cccc([N+](=O)[O-])c2)ccc1O	21.9% (active)
Cc1noc(C)c1CSc1nc2cc(S(=O)(=O)N3CCOCC3)ccc2o1	21.4% (active)
CC1CCN(S(=O)(=O)c2ccc(S(=O)(=O)NCc3ccco3)cc2)CC1	8.7% (inactive)
O=[N+]([O-])c1ccc(CN2CC(N3CCC(c4ccccc4)CC3)CS2(=O)=O)cc1 (stereo unspecified)	11.5% (inactive)
Cc1ccc(-c2noc(-c3ccccc3C(=O)NCC3CCCO3)n2)cc1 (stereo unspecified)	28% (active)
Cc1ccc(S(=O)(=O)NNC(=O)/C=C/c2cccc(F)c2)cc1	20.7% (active)
CCOC(=O)c1cc2cc(C)ccc2[nH]1	1.1% (inactive)
C#CC(C)(C)NC(=O)c1cnc(-c2ccccc2)nc1-c1ccccc1	-0.8% (inactive)
CCOC(=O)C1(C)CCCN(C(=O)c2cccc(Cl)c2)C1 (stereo unspecified)	20% (active)
C=CCN1CCN(c2ccncc2S(=O)(=O)N2CCN(C)CC2)CC1	1.6% (inactive)
CSc1nnnn1-c1c(C)cc(C)cc1C	9.3% (inactive)
COc1ccc(OCC(=O)OCCN(C)C)cc1	1.6% (inactive)
Cc1cc(C)cc(N(CCC#N)C(=O)CN2C(=O)NC3(CCCC3)C2=O)c1	-5.9% (inactive)
CC(OC(=O)c1ccc([N+](=O)[O-])cc1)C(=O)NCC1CCCCC1 (stereo unspecified)	23.5% (active)
CCOC(=O)C1(Cc2ccccc2C(F)(F)F)CCN(C(=O)c2cc(C)n(C)n2)CC1	-5.9% (inactive)
CCCc1ccc(S(=O)(=O)N2CCN(C(=O)c3cc(C)on3)CC2)cc1	1.7% (inactive)

Structure (SMILES)	inhibition
O=C(N/N=C/c1ccco1)c1csc2c1CCCC2	26.9% (active)
Cc1cccc(N2CCN(C(c3ccc(N(C)C)cc3)c3nnnn3C(C)(C)C)CC2)c1C (stereo unspecified)	-6.2% (inactive)
CCCNC(=O)c1cc2c(c(-c3cccc(-c4ccc(C#N)cc4)c3)n1)[C@@H](CCO)N(C(=O)CC)C2	8.8% (inactive)
Cc1ccc(CN(CC(=O)NC2CCCCC2)C(=O)c2csnn2)cc1	24.5% (active)
CCOC(=O)C1=C(N)N2C(=O)C(C)SC2=C(C(=O)OCC)C1c1cc(OC)c(OC)c(OC)c1 (stereo unspecified)	6.5% (inactive)
COc1cc(OC)cc(C(=O)NC(C(=O)N2CCC2)C(C)C)c1 (stereo unspecified)	-2.9% (inactive)
COc1ccc(OC)c(S(=O)(=O)NCCC(C)C)c1	6.4% (inactive)
CCOCCn1[nH]c2ccccc2c1=O	8.9% (inactive)
COC(=O)Nc1ncc(CN2CCCCC2)s1	6.1% (inactive)
NS(=O)(=O)c1ccc(CCNC(=O)c2nc(CS(=O)(=O)c3ccc(Cl)cc3)no2)cc1	-1.3% (inactive)
COc1ccc(S(=O)(=O)NC(C)C(=O)NCc2ccncc2)cc1Cl (stereo unspecified)	22.5% (active)
CC1(C)S[C@@H]2[C@H](NC(=O)COc3ccccc3)C(=O)N2C1C(=O)OCc1ccccc1 (stereo partly specified)	26.2% (active)
O=C(OCc1ccc([N+](=O)[O-])cc1)c1ccccn1	28.2% (active)
c1ccc(CCC2=NCCn3cccc32)cc1	-28.1% (inactive) and -1.3% (inactive)
C=C(C)CSc1nc(N)c2c3c(sc2n1)CCC3	-0.3% (inactive)
CC1(C)SC2C(NC(=O)COc3ccccc3)C(=O)N2C1C(=O)O (stereo unspecified)	-22.6% (inactive) and -10.8% (inactive)
O=[N+]([O-])c1cc2ccccc2nc1-c1ccccc1	20.7% (active)
COc1nc(OC)nc(N(C)CCO)n1	14.8% (inactive)
Cn1c(CCC(=O)Nc2ccccc2F)nnc1SCC(=O)Nc1ccccc1Cl	-3.9% (inactive)
COc1ncnc2c1ncn2CCCNCCN1CCOCC1	1% (inactive)
CC(=O)/C(=N\Nc1ccc(Cl)cc1Cl)Sc1cccc2cccnc12	61.1% (active)
Cc1ccc(C(=O)NC(C)C(c2cccs2)N2CCOCC2)cc1C (stereo unspecified)	-2% (inactive)
